# Screening results deposited in PubChem BioAssay by National Center for Advancing Translational Sciences (NCATS).
# Giardia FBPA inh: qHTS Assay for Inhibitors of Fructose-1,6-bisphosphate Aldolase from Giardia Lamblia; Potency, µM (highest dose often 59.6 µM), without a hit: at the highest dose activity, negative = inhibition, hits mostly inhibitors; AID 2451, 2010; 290,000 compounds, 0.71% hits; A8B2U2; purified Giardia FBPA; further: potency means the concentration at half of the fitted maximal effect; on the % scale 0 is the no-effect control and ±100 the full control effect; nearly all actives have a fitted effect of over 55% in size
#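 Giardia FBPA (40 nM reagent) was preincubated 10 min at RT with compound (up to 57.5 uM final), then substrate plus GAPDH/TPI/NAD/arsenate coupling system with diaphorase/resazurin was added; resorufin fluorescence (525/598 nm) was read after 20 min.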
# LmPK inh: qHTS Assay for Inhibitors of Leishmania Mexicana Pyruvate Kinase (LmPK) | AID 1721, 2009 | Potency, µM (titrated, usually from 57.5 µM), for inactives: at the highest dose activity change, negative = inhibition, most hits filed as inhibitors | purified LmPK, Kinase-Glo ATP luminescence, 1 h | 290,000 compounds, 0.37% hits; further: potency means the concentration at half of the fitted maximal effect; on the % scale 0 is the no-effect control and ±100 the full control effect
# Target sequence (Q27686 whole entry, looked up): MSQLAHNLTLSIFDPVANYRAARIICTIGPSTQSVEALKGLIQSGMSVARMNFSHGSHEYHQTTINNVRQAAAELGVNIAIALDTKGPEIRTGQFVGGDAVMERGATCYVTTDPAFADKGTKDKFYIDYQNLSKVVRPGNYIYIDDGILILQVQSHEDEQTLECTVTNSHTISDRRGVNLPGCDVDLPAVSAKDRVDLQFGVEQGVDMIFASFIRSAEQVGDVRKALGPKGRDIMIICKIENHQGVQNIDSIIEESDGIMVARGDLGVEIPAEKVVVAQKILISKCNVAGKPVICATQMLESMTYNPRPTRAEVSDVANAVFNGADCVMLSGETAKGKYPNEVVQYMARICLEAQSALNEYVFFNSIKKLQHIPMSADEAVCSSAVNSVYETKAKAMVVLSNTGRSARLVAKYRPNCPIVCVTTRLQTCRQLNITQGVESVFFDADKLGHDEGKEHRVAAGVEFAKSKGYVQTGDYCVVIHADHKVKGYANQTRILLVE
#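 qHTS format; LmPK 0.1 nM; substrates PEP 0.5 mM and ADP 0.1 mM. One-hour room-temperature incubation, then coupled luciferase luminescence; 0.5 nM enzyme wells mark activation.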
# Shiga inhibitor: A qHTS for Small Molecule Inhibitors of Shiga Toxin. Vero cells, Shiga toxin protein synthesis inhibition reporter. 290,000 compounds, 9.2% hits. AID 2315, 2010. inhibition, % at 38.7 µM; in the data active means inhibition mostly above about 28%, no sharp cut-off; inactive means mostly below about 43%; further: 0% is about no effect
# Cycloheximide cs: Cycloheximide Counterscreen for Small Molecule Inhibitors of Shiga Toxin; cell reporter, cycloheximide protein synthesis inhibition counterscreen; max response, %; 300,000 compounds, 12% hits; in the data active means max response mostly above about 13%, no sharp cut-off; inactive means mostly below about 14%; further: read at 38.3 µM for the half of the compounds with a filed dose; 0% is about no effect
# TbPYK inhibitor: qHTS of Trypanosoma Brucei Inhibitors; TbPYK enzyme, Kinase-Glo Plus ATP luminescence, 45 min; Potency, µM (titrated, usually from 76.8 µM), without a hit: top-dose activity, negative = inhibition, actives largely listed as inhibitors; 410,000 compounds, 0.12% hits; AID 624173, 2012; further: potency means the concentration at half of the fitted maximal effect; on the % scale 0 is the no-effect control and ±100 the full control effect; nearly all actives have a fitted effect of over 50% in size
#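 T. brucei PYK with substrate was exposed to pin-transferred compounds across a concentration series, then started with 130 uM ADP (final). After 45 min at room temperature, Kinase-Glo Plus luminescence was read, normalized and curve-fitted.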
# Sm TGR block: qHTS Assay for the Inhibitors of Schistosoma Mansoni Peroxiredoxins; 360,000 compounds, 3% hits; purified TGR, DTNB reduction, TNB absorbance 405 nm; Schistosoma mansoni thioredoxin glutathione reductase (TGR), Q962Y6; Potency, µM (titrated, usually from 114 µM), inactives show at the top dose activity change, negative = inhibition, most hits filed as inhibitors; further: potency means the concentration at half of the fitted maximal effect; on the % scale 0 is the no-effect control and ±100 the full control effect; nearly all actives have a fitted effect of over 60% in size
#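 First, TGR (20 nM dispensed) and NADPH were mixed with compound. Second, a 15 min room-temperature incubation followed. Third, further NADPH and then DTNB were added to start the reaction. Finally, TNB absorbance was monitored kinetically.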
# Numbers without * were called inactive; i = inactive; ? = inconclusive; . = no result shown; [ ] = dose if it differs, or a comment. The sample as a whole holds a higher share of hits than the screen did. Unless noted, the call rests on the fitted dose curve; in most records, active means well fitted curve in the direction sought with a large enough effect; inconclusive means small, poorly fitted or top-dose-only effect, or another doubt; inactive means no such curve, though single readings can be large; an effect the other way counts as inactive or inconclusive.
SMILES,Giardia FBPA inh,LmPK inh,Shiga inhibitor,Cycloheximide cs,TbPYK inhibitor,Sm TGR block
CCCCN(C)C(=O)c1ccc(CS(=O)(=O)c2ccccc2C)o1,5%,7%,-5,1,-7%,25µM*
CCc1cccc(C)c1NC(=O)C1CCCN1S(=O)(=O)c1cccc2nsnc12 (configuration not stated),.,.,.,.,-6%,0%
CCCC[C@H]1C[C@@H]1[C@@H]1N(C(C)=O)[C@H](c2cccc(OC)c2)CC12CC2,-3%,.,.,.,.,.
O=C(/C=C/c1ccccc1)c1ccc(O)cc1O,5%,.,.,.,.,.
O=C(CNC(=O)c1ccco1)OCC(=O)c1ccc([N+](=O)[O-])cc1,-9%,0%,-3,0,3%,0%
O=C(N/N=C/c1cccs1)c1ccc2c(c1)OCO2,5%,-11%,34,25*,-11%,0%
CCOC(=O)N1CCN(C(=O)CS(=O)(=O)Cc2nc(-c3ccccc3F)oc2C)CC1,-4%,4%,10,-2,-17%,-30%
Cc1ccc(C(=O)Nc2cccc(NC(=O)c3ccc(C)c([N+](=O)[O-])c3)n2)cc1[N+](=O)[O-],-1%,0%,7,0,-4%,0%
O=C(COC(=O)c1ccco1)NC1CCCCC1,7%,4%,17,22*,2%,-34%
COc1ccc(N2CCC(CNC(=O)Nc3ccc(Cl)cc3)C2)cc1 (configuration not stated),-14%,2%,23,14*,-17%,-18%
C=CCn1c(COc2ccc(F)cc2)nnc1SC(C)C(=O)NCC1CCCO1 (configuration not stated),.,.,.,.,-7%,-2%
O=C(CN1CCN(Cc2ccccc2F)C1=O)NCc1ccco1,4%,1%,-7,-4,3%,28µM*
CC(C)Oc1ccccc1/C=N/NC(=O)c1ccc(F)cc1,-2%,5%,20*,27*,-3%,8%
Cc1ccc(N=C(NO)c2nonc2N)cc1,6%,1%,95*,46*,0%,-2%
N#C/C(=C(/O)c1ccc(F)cc1)c1nc2ccccc2s1,-24%,-2%,20,20*,0%,2%
O=C(N/N=C/c1ccc(Cl)cc1)c1ccc2c(c1)OCO2,-4%,-3%,90*,51*,1%,-24%
Cc1ccc(C2CC(=O)Oc3ccc(O)cc32)cc1 (configuration not stated),2%[89.2 µM],.,i,5,.,.
CCC(C(=O)NC1C(=O)N2C(C(=O)O)=C(CSc3nnc(C)s3)CSC12)c1ccccc1 (configuration not stated),.,.,.,.,3%,4µM*
O=C(Nc1ccc(N2CCCC2)cc1)c1ccc(Br)cc1,-1%,3%,19,12*,4%,-12%
COc1ccccc1CNC(=O)CN(C)CC(=O)Nc1ccccc1Br,.,.,.,.,7%,.
Cc1oc2ccc(O)c(CN3CCN(C)CC3)c2c1C(=O)Nc1cccc(Cl)c1C,.,.,.,.,-8%,1%
COc1ccc(C(=O)Nc2sc3c(c2C(N)=O)CCCC3)cc1OC,2%,.,60*,42*,.,.
O=c1[nH]nc(CNc2ccc(OC(F)(F)F)cc2)c2ccccc12,-5%,1%,28,21,0%,6%
COCCCNC(=O)c1c(NC(=O)c2nc(S(C)(=O)=O)ncc2Cl)sc2c1CCCC2,.,.,.,.,1%,5.6µM*
Cn1c(=O)[nH]c(=O)c2c1nc([N+](=O)[O-])n2Cc1ccccc1,14µM*,-4%,-11,2,-2%,1.8µM*
SMILES,Giardia FBPA inh,LmPK inh,Shiga inhibitor,Cycloheximide cs,TbPYK inhibitor,Sm TGR block
COc1cccc(-c2nnc(NC(=O)c3ccccc3Br)o2)c1,?,7%,66*,35*,4%,-5%
COc1ccc(NC(=O)Nc2ccc3c(c2)CCC3)cc1OC,1%,5%,56,17*,-4%,.
Cc1ccc(S(=O)(=O)NC(=O)c2ccc(-c3ccc(C)c4ccccc34)o2)cc1,3%,-1%,-15,-4,1%,?
COC(=O)c1cc(NC(=S)NC(=O)c2ccccc2)ccc1N1CCOCC1,.,1%,-5,-1,-1%,25µM*
O=C(Oc1ccc(-c2ccccc2)cc1)c1ccco1,.,.,.,.,7%,.
CCc1cc2c(=O)n(CC(=O)NC3CCCCC3)cnc2s1,.,-8%,-18,7,-3%,6%
O=C(CC(c1ccccc1)c1ccccc1)Nc1nn[nH]n1,8%,2%,-13,1,1%,1%
Cc1c(CCOC(=O)CC23CC4CC(CC(C4)C2)C3)sc[n+]1Cc1ccccc1,.,2%,-14,2,7%,-11%
CNS(=O)(=O)c1ccc(-c2ccc(C=C3C(=O)NC(=O)NC3=O)o2)cc1,-3%,-7%,-3,-3,?,?
Cc1ccc(NC(=O)COC(=O)c2ccc([N+](=O)[O-])o2)cc1S(=O)(=O)N1CCCCCC1,-19%,-3%,59*,28*,1%,-1%
Cc1cccc2c(=O)n(C(=O)c3ccccc3)c(N)nc12,.,.,.,.,-14%,.
Cc1ccc(C)c(C(=O)N2CCC(c3nc4c(nnn4Cc4ccccc4)c(=O)[nH]3)CC2)c1,.,.,.,.,-2%,2%
CCCOc1ccc(C2C(C(=O)/C=C/c3ccco3)=C(O)C(=O)N2CCN2CCOCC2)cc1OC (configuration not stated),7.9µM*,-1%[11.5 µM],-1,-2,-16%,8.9µM*
Cc1ccc(CN2CN(S(=O)(=O)c3cccs3)c3nc4ccccc4nc32)cc1,-20%[12.9 µM],-2%,81*,91*,-2%,9%
CCc1ccc(NC(=S)N2CCCC(C(F)(F)F)C2)cc1 (configuration not stated),-4%,6%,40,16*,-2%,-1%
O=C(Cc1ccccc1F)Nc1nc(-c2cccs2)cs1,-10%,-2%,50*,37*,2%,13%
CSc1ccccc1NC(=O)c1ccccn1,-5%,1%,45*,18*,-8%,0%
Cc1nc(Cl)sc1C(=O)Nc1cccc(C(F)(F)F)c1,.,.,.,.,-3%,.
c1ccc(CC2CCN(Cc3nc(-c4ccccc4)no3)CC2)cc1,-3%,3%,29,15*,1%,-2%
CC(C)C(=O)Nc1ccc2nn(-c3ccc(F)cc3)nc2c1,10%,-2%,46*,28*,-7%,-9%
O=C(Cc1ccccc1)Nc1sc2c(c1C(=O)Nc1ccccc1)CCCCC2,.,.,.,.,-13%,-20%
Cc1cccc(-c2nc3c(cnn3-c3ccccc3)c(=O)n2-c2ccc(Br)cc2)c1,.,.,.,.,-4%,1%
Nc1nnc(/C=C/c2ccccc2Cl)s1,1%,-24%,47*,36*,-18%,9%
